From PubChem BioAssay (NCATS) come the findings set out here.

Each structure is given as a SMILES string. Results filed as inconclusive are left out. Unmarked numbers belong to inactive results. The call rests on the fitted dose curve; in most records, active means well fitted activation curve with a large enough effect; inconclusive means small, poorly fitted or top-dose-only effect; inactive means no such curve, though single readings can be large or run the other way.

Chain of Rap guanine nucleotide exchange factor 3 (Homo sapiens) (O95398 whole entry, looked up): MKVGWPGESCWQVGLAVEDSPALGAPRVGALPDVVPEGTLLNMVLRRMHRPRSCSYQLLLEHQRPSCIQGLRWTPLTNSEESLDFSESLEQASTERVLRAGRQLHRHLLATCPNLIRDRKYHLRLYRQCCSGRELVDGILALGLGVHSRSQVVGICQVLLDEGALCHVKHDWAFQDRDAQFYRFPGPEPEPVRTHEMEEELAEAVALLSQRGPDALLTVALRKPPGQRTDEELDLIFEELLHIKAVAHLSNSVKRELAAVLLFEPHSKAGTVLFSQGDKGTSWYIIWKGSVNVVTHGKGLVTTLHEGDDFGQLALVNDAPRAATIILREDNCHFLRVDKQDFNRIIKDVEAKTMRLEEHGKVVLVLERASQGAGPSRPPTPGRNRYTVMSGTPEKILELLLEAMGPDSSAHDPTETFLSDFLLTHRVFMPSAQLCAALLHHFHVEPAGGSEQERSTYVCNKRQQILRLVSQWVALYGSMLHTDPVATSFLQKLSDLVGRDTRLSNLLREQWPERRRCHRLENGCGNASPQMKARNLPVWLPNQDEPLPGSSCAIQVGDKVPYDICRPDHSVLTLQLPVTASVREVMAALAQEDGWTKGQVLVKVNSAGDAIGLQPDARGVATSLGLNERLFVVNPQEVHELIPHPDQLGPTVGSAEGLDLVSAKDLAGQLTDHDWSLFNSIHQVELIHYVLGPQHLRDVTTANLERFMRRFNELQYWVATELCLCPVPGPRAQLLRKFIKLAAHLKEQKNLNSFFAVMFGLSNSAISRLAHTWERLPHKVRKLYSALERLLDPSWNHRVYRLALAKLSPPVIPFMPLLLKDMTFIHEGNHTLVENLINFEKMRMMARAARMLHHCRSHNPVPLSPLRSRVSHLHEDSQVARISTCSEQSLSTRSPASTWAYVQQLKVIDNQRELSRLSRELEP

This experiment concerns the target Rap guanine nucleotide exchange factor 3 (Homo sapiens) (UniProt O95398). As to the kind of experiment: Confirmatory qHTS for agonist of cAMP-regulated guanine nucleotide exchange factor 3 (EPAC1) (AID 1645881).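 Further: EPAC1 catalysed release of BODIPY-GDP from Rap1B seen as fluorescence loss; nearly all actives have a fitted effect of over 75% in size.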 Particulars: EPAC1 Rap1B BODIPY-GDP exchange fluorescence, 100% = cAMP control response; series mostly up to 154 µM; activation: at the top concentration. On the technique in general: qHTS replaces the single test concentration by a dilution series.
With `CCCCOC(=O)c1ccccc1C(=O)OCc1ccccc1`, the “activation” value was -0.12%.

With `Cc1nc(-c2ccc(-c3ccc(C(=O)N4CCc5cc6c(cc54)C4(CCN(C)CC4)CO6)cc3)c(C)c2)no1`, the “activation” value was 6%.

For the compound `CCCN(CCC)c1c([N+](=O)[O-])cc(S(N)(=O)=O)cc1[N+](=O)[O-]`, the “activation” value is -11.2% [at 271 µM].
